# Assay results from PubChem BioAssay AID1159580 (chemical genetic matrix, 2015).
# Among all 5,500 compounds or so, about 2,000 (36%) were called active. About 18% were inconclusive and are not listed. The list shows a part of the results. Unmarked numbers belong to inactive results. Cut-off read from the data, not from the text of the source: active = normalized growth mostly below about 0.91 (no sharp cut-off); inconclusive = no clear call, values can overlap the other calls; inactive = mostly above about 0.92.
# Test: chemical genetic growth profiling, strain panel (AID 1159580);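 note: tested at 20 µM; growth read once vehicle control cultures reached saturation at 30 °C; 1 = growth at the plate median or of vehicle wells; lower values mean less growth of the strain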
# Conditions: growth OD
# [1] = S. cerevisiae deletion strains, locus YAL013W, strain DEP1, hits give low values
# [2] = S. cerevisiae deletion strains, locus YBR229C, strain ROT2, hits give low values
# [3] = S. cerevisiae deletion strains, locus YDL101C, strain DUN1, hits give low values
# [4] = S. cerevisiae deletion strains, locus YDR150W, strain NUM1, hits give low values
# [5] = S. cerevisiae deletion strains, locus YEL061C, strain CIN8, hits give low values
# [6] = S. cerevisiae deletion strains, locus YGR078C, strain PAC10, hits give low values
# [7] = S. cerevisiae deletion strains, locus YHR030C, strain SLT2, hits give low values
# [8] = S. cerevisiae deletion strains, locus YJR043C, strain POL32, hits give low values
# [9] = S. cerevisiae deletion strains, locus YJR075W, strain HOC1, hits give low values
# [10] = S. cerevisiae deletion strains, locus YLR039C, strain RIC1, hits give low values
# [11] = S. cerevisiae deletion strains, locus YLR262C, strain YPT6, hits give low values
# [12] = S. cerevisiae deletion strains, locus YMR263W, strain SAP30, hits give low values
# [13] = S. cerevisiae deletion strains, locus YMR307W, strain GAS1, hits give low values
# [14] = S. cerevisiae deletion strains, locus YNL128W, strain TEP1, hits give low values
# [15] = S. cerevisiae deletion strains, locus YNL153C, strain GIM3, hits give low values
# [16] = S. cerevisiae deletion strains, locus YNL322C, strain KRE1, hits give low values
# [17] = S. cerevisiae deletion strains, locus YOL006C, strain TOP1, hits give low values
# [18] = S. cerevisiae deletion strains, locus YPL055C, strain LGE1, hits give low values
# [19] = S. cerevisiae deletion strains, locus YPL241C, strain CIN2, hits give low values
# [20] = S. cerevisiae deletion strains, locus YAL040C, strain CLN3, hits give low values
# [21] = S. cerevisiae deletion strains, locus YDR363W, strain ESC2, hits give low values
# [22] = S. cerevisiae deletion strains, locus YER002W, strain NOP16, hits give low values
# [23] = S. cerevisiae deletion strains, locus YNL175C, strain NOP13, hits give low values
# [24] = S. cerevisiae deletion strains, locus YNL197C, strain WHI3, hits give low values
# [25] = S. cerevisiae deletion strains, locus YNL224C, strain SQS1, hits give low values
# [26] = S. cerevisiae deletion strains, locus YOR083W, strain WHI5 (second series), hits give low values
# [27] = S. cerevisiae deletion strains, locus YCL061C, strain MRC1 (second series), hits give low values
structure (smiles),measurement,setting,value
Cc1cccc(Nc2ccncc2S(=O)(=O)NC(=O)NC(C)C)c1,normalized growth,[1],1.01
same,normalized growth,"S. cerevisiae deletion strains, locus YBR021W, strain FUR4, hits give low values",1.02
same,normalized growth,[2],1.01
same,normalized growth,"S. cerevisiae deletion strains, locus YCL029C, strain bik1, hits give low values",1.02
same,normalized growth,"S. cerevisiae deletion strains, locus YDL035C, strain GPR1, hits give low values",1.02
same,normalized growth,"S. cerevisiae deletion strains, locus YDL074C, strain BRE1, hits give low values",1.01
same,normalized growth,[3],1.02
same,normalized growth,"S. cerevisiae deletion strains, locus YDL134C, strain PPH21, hits give low values",1
same,normalized growth,"S. cerevisiae deletion strains, locus YDL185W, strain tfp1, hits give low values",1.02
same,normalized growth,"S. cerevisiae deletion strains, locus YDL192W, strain arf1, hits give low values",1.03
same,normalized growth,"S. cerevisiae deletion strains, locus YDR101C, strain arx1, hits give low values",1.02
same,normalized growth,[4],1.02
same,normalized growth,"S. cerevisiae deletion strains, locus YDR162C, strain NBP2, hits give low values",1.01
same,normalized growth,"S. cerevisiae deletion strains, locus YDR318W, strain mcm21, hits give low values",1.03
same,normalized growth,"S. cerevisiae deletion strains, locus YDR388W, hits give low values",1.02
same,normalized growth,"S. cerevisiae deletion strains, locus YDR502C, strain sam2, hits give low values",1.02
same,normalized growth,[5],1.01
same,normalized growth,"S. cerevisiae deletion strains, locus YER110C, hits give low values",1.03
same,normalized growth,"S. cerevisiae deletion strains, locus YER155C, strain BEM2, hits give low values",0.999
same,normalized growth,"S. cerevisiae deletion strains, locus YER167W, strain BCK2, hits give low values",1.01
same,normalized growth,"S. cerevisiae deletion strains, locus YGL078C, strain dbp3, hits give low values",1.02
same,normalized growth,"S. cerevisiae deletion strains, locus YGL086W, strain mad1, hits give low values",1.02
same,normalized growth,"S. cerevisiae deletion strains, locus YGL248W, strain PDE1, hits give low values",1.01
same,normalized growth,[6],1.05
same,normalized growth,"S. cerevisiae deletion strains, locus YGR135W, strain pre9, hits give low values",1.01
same,normalized growth,"S. cerevisiae deletion strains, locus YGR229C, strain SMI1, hits give low values",1.04
same,normalized growth,"S. cerevisiae deletion strains, locus YGR252W, strain gcn5, hits give low values",1.08
same,normalized growth,[7],1.01
same,normalized growth,"S. cerevisiae deletion strains, locus YHR079C, strain IRE1 (second series), hits give low values",1.01
same,normalized growth,"S. cerevisiae deletion strains, locus YHR094C, strain hxt1, hits give low values",1.02
same,normalized growth,"S. cerevisiae deletion strains, locus YHR129C, strain ARP1, hits give low values",1
same,normalized growth,"S. cerevisiae deletion strains, locus YHR200W, strain rpn10, hits give low values",1.03
same,normalized growth,"S. cerevisiae deletion strains, locus YIL066C, strain RNR3, hits give low values",1.04
same,normalized growth,"S. cerevisiae deletion strains, locus YIL125W, strain kgd1, hits give low values",1.01
same,normalized growth,"S. cerevisiae deletion strains, locus YIR030C, strain dcg1, hits give low values",1.02
same,normalized growth,"S. cerevisiae deletion strains, locus YJL095W, strain BCK1, hits give low values",1.02
same,normalized growth,"S. cerevisiae deletion strains, locus YJL134W, strain LCB3, hits give low values",1.01
same,normalized growth,"S. cerevisiae deletion strains, locus YJL168C, strain set2, hits give low values",1.02
same,normalized growth,"S. cerevisiae deletion strains, locus YJL187C, strain SWE1 (second series), hits give low values",1.02
same,normalized growth,[8],1.04
same,normalized growth,[9],1.01
same,normalized growth,"S. cerevisiae deletion strains, locus YKL009W, strain mrt4, hits give low values",1.01
same,normalized growth,"S. cerevisiae deletion strains, locus YKL068W, hits give low values",1.01
same,normalized growth,"S. cerevisiae deletion strains, locus YKL085W, strain MDH1 (second series), hits give low values",0.986
same,normalized growth,"S. cerevisiae deletion strains, locus YKL085W, strain MDH1, hits give low values",0.986
same,normalized growth,"S. cerevisiae deletion strains, locus YKL190W, strain CNB1, hits give low values",1.03
same,normalized growth,"S. cerevisiae deletion strains, locus YKR001C, strain vps1, hits give low values",1.03
same,normalized growth,[10],1.04
same,normalized growth,"S. cerevisiae deletion strains, locus YLR058C, strain SHM2, hits give low values",1.01
same,normalized growth,"S. cerevisiae deletion strains, locus YLR102C, strain apc9, hits give low values",1.02
same,normalized growth,[11],1.03
same,normalized growth,"S. cerevisiae deletion strains, locus YLR268W, strain sec22, hits give low values",1.02
same,normalized growth,"S. cerevisiae deletion strains, locus YLR330W, strain CHS5, hits give low values",1.01
same,normalized growth,"S. cerevisiae deletion strains, locus YLR342W, strain FKS1 (second series), hits give low values",1.06
same,normalized growth,"S. cerevisiae deletion strains, locus YLR371W, strain rom2, hits give low values",1.03
same,normalized growth,"S. cerevisiae deletion strains, locus YLR418C, strain cdc73, hits give low values",1.01
same,normalized growth,"S. cerevisiae deletion strains, locus YML016C, strain PPZ1, hits give low values",1.01
same,normalized growth,"S. cerevisiae deletion strains, locus YML032C, strain rad52, hits give low values",1.03
same,normalized growth,"S. cerevisiae deletion strains, locus YML124C, strain tub3, hits give low values",1.02
same,normalized growth,"S. cerevisiae deletion strains, locus YMR078C, strain ctf18, hits give low values",1.03
same,normalized growth,"S. cerevisiae deletion strains, locus YMR223W, strain ubp8, hits give low values",1.03
same,normalized growth,[12],1.02
same,normalized growth,[13],1.05
same,normalized growth,"S. cerevisiae deletion strains, locus YNL067W, strain RPL9B, hits give low values",1.01
same,normalized growth,[14],1.02
same,normalized growth,[15],1
same,normalized growth,"S. cerevisiae deletion strains, locus YNL233W, strain BNI4, hits give low values",1
same,normalized growth,"S. cerevisiae deletion strains, locus YNL250W, strain rad50, hits give low values",1.02
same,normalized growth,"S. cerevisiae deletion strains, locus YNL271C, strain bni1, hits give low values",1.02
same,normalized growth,"S. cerevisiae deletion strains, locus YNL298W, strain CLA4, hits give low values",1.02
same,normalized growth,"S. cerevisiae deletion strains, locus YNL307C, strain MCK1, hits give low values",1.03
same,normalized growth,[16],1.02
same,normalized growth,"S. cerevisiae deletion strains, locus YNR052C, strain pop2, hits give low values",1.03
same,normalized growth,[17],1
same,normalized growth,"S. cerevisiae deletion strains, locus YOL012C, strain htz1",0.913
same,normalized growth,"S. cerevisiae deletion strains, locus YOL147C, strain pex11, hits give low values",1.02
same,normalized growth,"S. cerevisiae deletion strains, locus YOR061W, strain CKA2, hits give low values",1.01
same,normalized growth,"S. cerevisiae deletion strains, locus YOR069W, strain VPS5, hits give low values",1
same,normalized growth,"S. cerevisiae deletion strains, locus YOR136W, strain idh2, hits give low values",1.03
same,normalized growth,"S. cerevisiae deletion strains, locus YOR144C, strain elg1, hits give low values",1.03
same,normalized growth,"S. cerevisiae deletion strains, locus YOR184W, strain ser1, hits give low values",1.03
same,normalized growth,"S. cerevisiae deletion strains, locus YOR316C, strain cot1, hits give low values",1.02
same,normalized growth,[18],1.04
same,normalized growth,[19],1.03
same,normalized growth,"S. cerevisiae deletion strains, locus YPR119W, strain clb2, hits give low values",1.02
same,normalized growth,"S. cerevisiae deletion strains, locus YPR141C, strain kar3, hits give low values",1.02
same,normalized growth,"S. cerevisiae deletion strains, locus YPR163C, strain tif3, hits give low values",1.03
same,normalized growth,"S. cerevisiae deletion strains, locus YPR167C, strain met16, hits give low values",1.01
same,normalized growth,"S. cerevisiae deletion strains, strain wtn01, hits give low values",1
same,normalized growth,"S. cerevisiae strains, strain wild type, hits give low values",1.04
CC(=O)OCC1=C(C(=O)O)N2C(=O)C(NC(=O)Cc3cccs3)C2SC1 (centres undefined),normalized growth,[1],1.01
same,normalized growth,[20],0.993
same,normalized growth,[21],1
same,normalized growth,[22],1.03
same,normalized growth,[9],0.995
same,normalized growth,[15],1.03
same,normalized growth,[23],1.01
same,normalized growth,[24],1.05
same,normalized growth,[25],1.03
same,normalized growth,[26],1.05
CN1CCN(c2nc3cc(C(F)(F)F)ccc3n3cccc23)CC1,normalized growth,[20],1
same,normalized growth,[27],0.985
same,normalized growth,[21],0.908
same,normalized growth,[22],1.01
same,normalized growth,[6],1.01
same,normalized growth,[9],0.971
same,normalized growth,[12],1
same,normalized growth,[13],0.867 (active)
same,normalized growth,[14],1.05
same,normalized growth,[15],0.88
same,normalized growth,[24],1.06
same,normalized growth,[25],1.03
same,normalized growth,[16],0.972
same,normalized growth,[26],0.919
OC1(c2ccc(Cl)cc2)CSc2nc3cc(C(F)(F)F)ccc3n21 (centres undefined),normalized growth,[1],1.03
same,normalized growth,[2],1
same,normalized growth,[3],0.995
same,normalized growth,[4],1.01
same,normalized growth,[5],1.02
same,normalized growth,[6],1
same,normalized growth,[7],1.02
same,normalized growth,"S. cerevisiae deletion strains, locus YHR087W, strain rtc3, hits give low values",1.03
same,normalized growth,[8],1.01
same,normalized growth,[9],1
same,normalized growth,[10],1.09
same,normalized growth,"S. cerevisiae deletion strains, locus YLR058C, strain SHM2 (second series), hits give low values",1.02
same,normalized growth,"S. cerevisiae deletion strains, locus YLR085C, strain ARP6, hits give low values",1.11
same,normalized growth,[11],1.12
same,normalized growth,"S. cerevisiae deletion strains, locus YML094W, strain GIM5, hits give low values",1.07
same,normalized growth,"S. cerevisiae deletion strains, locus YMR219W, strain ESC1, hits give low values",1.01
same,normalized growth,[12],1.02
same,normalized growth,[15],0.991
same,normalized growth,"S. cerevisiae deletion strains, locus YNL298W, strain CLA4 (second series), hits give low values",1.1
same,normalized growth,[16],1.02
same,normalized growth,"S. cerevisiae deletion strains, locus YNR030W, strain Alg12, hits give low values",1.09
same,normalized growth,[17],1.08
same,normalized growth,[18],0.998
same,normalized growth,[19],1.04
same,normalized growth,"S. cerevisiae deletion strains, locus YPR135W, strain CTF4, hits give low values",1.02
CN1CCN(c2ccc3ccccc3n2)CC1,normalized growth,[20],1.04
same,normalized growth,[27],0.996
same,normalized growth,[4],1
same,normalized growth,[21],0.982
same,normalized growth,[22],1
same,normalized growth,[6],1.01
same,normalized growth,[9],0.982
same,normalized growth,[13],1
same,normalized growth,[23],1.02
same,normalized growth,[24],1
same,normalized growth,[25],1.01
same,normalized growth,[16],0.982
same,normalized growth,[26],1.03
same,normalized growth,[18],0.925
same,normalized growth,[19],0.993
